Out of some 5,500 compounds screened, about 2,000 (36%) were called active. Roughly 18% stayed inconclusive and do not appear here. Rule as the data show it: active = normalized growth mostly below about 0.91 (no sharp cut-off); inconclusive = no clear call, values can overlap the other calls; inactive = mostly above about 0.92. The list shows a part of the results.
Assay: chemical genetic growth profiling, strain panel (AID 1159580);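 also: tested at 20 µM; growth read once vehicle control cultures reached saturation at 30 °C; 1 = growth at the plate median or of vehicle wells; lower values mean less growth of the strain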
Conditions: S. cerevisiae deletion strains, growth OD
[1] = locus YAR019C, strain CDC15, active compounds read low
[2] = locus YBL105C, strain PKC1, active compounds read low
[3] = locus YBR135W, strain CKS1, active compounds read low
[4] = locus YBR136W, strain MEC1, active compounds read low
[5] = locus YBR160W, strain CDC28, active compounds read low
[6] = locus YDL017W, strain CDC7, active compounds read low
[7] = locus YDL028C, strain MPS1, active compounds read low
[8] = locus YDL101C, strain DUN1, active compounds read low
[9] = locus YDL108W, strain KIN28, active compounds read low
[10] = locus YDL132W, strain cdc53, active compounds read low
[11] = locus YDL214C, strain PRR2, active compounds read low
[12] = locus YDR052C, strain DBF4, active compounds read low
[13] = locus YDR054C, strain cdc34, active compounds read low
[14] = locus YDR226W, strain ADK1, active compounds read low
[15] = locus YDR477W, strain SNF1, active compounds read low
[16] = locus YER123W, strain YCK3, active compounds read low
[17] = locus YER133W, strain GLC7, active compounds read low
[18] = locus YFL009W, strain cdc4, active compounds read low
[19] = locus YFL029C, strain CAK1, active compounds read low
[20] = locus YFR003C, strain YPI1, active compounds read low
[21] = locus YFR019W, strain FAB1, active compounds read low
[22] = locus YFR028C, strain CDC14, active compounds read low
[23] = locus YGR040W, strain KSS1, active compounds read low
[24] = locus YGR052W, strain FMP48, active compounds read low
[25] = locus YGR092W, strain DBF2, active compounds read low
[26] = locus YHR030C, strain SLT2, active compounds read low
[27] = locus YHR079C, strain IRE1, active compounds read low
[28] = locus YHR082C, strain KSP1, active compounds read low
[29] = locus YHR205W, strain SCH9, active compounds read low
[30] = locus YIL147C, strain SLN1, active compounds read low
[31] = locus YJL095W, strain BCK1, active compounds read low
[32] = locus YJL128C, strain PBS2, active compounds read low
[33] = locus YJL157C, strain FAR1, active compounds read low
[34] = locus YJR016C, strain ILV3, active compounds read low
[35] = locus YJR066W, strain TOR1 (second series), active compounds read low
[36] = locus YJR066W, strain TOR1, active compounds read low
[37] = locus YKL048C, strain ELM1, active compounds read low
[38] = locus YKL067W, strain YNK1, active compounds read low
[39] = locus YKL101W, strain HSL1, active compounds read low
[40] = locus YKL193C, strain SDS22, active compounds read low
[41] = locus YKL203C, strain TOR2, active compounds read low
[42] = locus YLR113W, strain HOG1, active compounds read low
[43] = locus YLR133W, strain CKI1, active compounds read low
[44] = locus YLR403W, strain SFP1, active compounds read low
[45] = locus YML070W, strain DAK1, active compounds read low
[46] = locus YMR001C, strain CDC5, active compounds read low
[47] = locus YMR205C, strain PFK2 (second series), active compounds read low
[48] = locus YMR277W, strain FCP1, active compounds read low
[49] = locus YNL006W, strain LST8, active compounds read low
[50] = locus YNL020C, strain ARK1, active compounds read low
[51] = locus YNL161W, strain CBK1, active compounds read low
[52] = locus YNL183C, strain NPR1, active compounds read low
[53] = locus YNL207W, strain RIO2, active compounds read low
[54] = locus YNL222W, strain SSU72, active compounds read low
[55] = locus YNL307C, strain MCK1 (second series), active compounds read low
[56] = locus YOL078W, strain AVO1, active compounds read low
[57] = locus YOL136C, strain PFK27, active compounds read low
[58] = locus YOR061W, strain CKA2, active compounds read low
[59] = locus YOR119C, strain RIO1, active compounds read low
[60] = locus YOR231W, strain MKK1, active compounds read low
[61] = locus YOR329C, strain SCD5, active compounds read low
[62] = locus YPL031C, strain PHO85, active compounds read low
[63] = locus YPL153C, strain RAD53, active compounds read low
[64] = locus YPL204W, strain HRR25, active compounds read low
[65] = locus YPL209C, strain IPL1, active compounds read low
[66] = locus YPL256C, strain CLN2, active compounds read low
[67] = locus YPR025C, strain CCL1, active compounds read low
[68] = locus YPR106W, strain ISR1, active compounds read low
[69] = locus YPR111W, strain DBF20, active compounds read low
[70] = strain NNK1, active compounds read low
[71] = strain TSCII, active compounds read low

Measured: normalized growth

CC(=O)ON=C1c2cc([N+](=O)[O-])ccc2-c2ccc([N+](=O)[O-])cc21
active: [25] 0.426 | [26] 0.788 | [42] 0.789
inactive: [1] 0.948 | [2] 0.942 | [3] 0.949 | [4] 0.939 | [5] 0.955 | [6] 0.954 | [7] 0.933 | [8] 0.963 | [9] 0.937 | [10] 0.971 | [11] 0.85 | [12] 0.953 | [13] 0.942 | [14] 0.983 | [15] 0.729 | [16] 0.793 | [17] 0.867 | [18] 0.966 | [19] 0.948 | [20] 0.935 | [21] 0.933 | [22] 0.963 | [23] 0.702 | [24] 0.793 | [27] 0.825 | [28] 0.796 | [29] 0.858 | [30] 0.93 | [31] 0.778 | [32] 0.917 | [33] 0.835 | [34] 0.939 | [35] 0.682 | [36] 0.76 | [37] 0.892 | [38] 0.864 | [39] 0.761 | [40] 0.945 | [41] 0.843 | [43] 0.879 | [44] 0.776 | [45] 0.852 | [46] 0.942 | [47] 0.865 | [48] 0.936 | [49] 0.953 | [50] 0.836 | [51] 0.952 | [52] 0.745 | [53] 0.93 | [54] 0.939 | [55] 0.691 | [56] 0.95 | [57] 0.866 | [58] 0.751 | [59] 0.817 | [60] 0.848 | [61] 0.942 | [62] 0.701 | [63] 0.724 | [64] 0.749 | [65] 0.948 | [66] 0.891 | [67] 0.947 | [68] 0.964 | [69] 0.957 | [70] 0.944 | [71] 0.943

CCCCN(C)C(=O)c1cc([N+](=O)[O-])cc2c1-c1ccc([N+](=O)[O-])cc1C2=C(C#N)C#N
inactive: [1] 0.984 | [2] 0.988 | [3] 0.985 | [4] 0.977 | [5] 0.979 | [6] 0.985 | [7] 0.976 | [8] 0.98 | [9] 0.974 | [10] 0.969 | [11] 0.983 | [12] 0.975 | [13] 0.98 | [14] 0.994 | [15] 0.972 | [16] 0.942 | [17] 0.984 | [18] 0.983 | [19] 0.98 | [20] 0.984 | [21] 0.961 | [22] 0.98 | [23] 0.978 | [24] 0.953 | [25] 0.944 | [26] 0.968 | [27] 0.957 | [28] 1.04 | [29] 0.976 | [30] 0.982 | [31] 0.868 | [32] 0.959 | [33] 0.988 | [34] 0.973 | [35] 0.971 | [36] 0.973 | [37] 0.98 | [38] 0.971 | [39] 0.951 | [40] 0.977 | [41] 1.01 | [42] 0.871 | [43] 0.99 | [44] 0.966 | [45] 0.94 | [46] 0.977 | [47] 0.985 | [48] 0.976 | [49] 0.983 | [50] 0.985 | [51] 0.983 | [52] 0.968 | [53] 0.979 | [54] 0.978 | [55] 0.907 | [56] 0.968 | [57] 0.941 | [58] 0.971 | [59] 1.03 | [60] 0.876 | [61] 0.99 | [62] 0.967 | [63] 0.986 | [64] 0.958 | [65] 0.986 | [66] 0.968 | [67] 0.982 | [68] 0.985 | [69] 0.993 | [70] 0.994 | [71] 0.98

From PubChem BioAssay AID1159580 (chemical genetic matrix, 2015)
